Shown are actives, neighbours in structure and some others; about 1.8% of the full set was active somewhere.
BH1578 lux ind = induces V. cholerae light production without autoinducers. V. cholerae BH1578 lux reporter, luminescence, 6 h. activation, % at 18.7 µM. 350,000 compounds, 0.16% hits. AID 588436; in the data active = activation mostly above about 9.7%, no sharp cut-off
DUSP3 inh = inhibitors of human VHR1 phosphatase (DUSP3). recombinant VHR phosphatase, pNPP absorbance. P51452. 290,000 compounds, 0.52% hits. AID 1654. inhibition, % at 13.3 µM; in the data active = inhibition above about 50%
Y pestis TopoI = blocks Yersinia pestis topoisomerase I activity. activity, % at 10 µM. 360,000 compounds, 0.064% hits. Y. pestis Topo-I cleavage product accumulation, plate reader; in the data active = activity above about 50%, passing the limit was not always enough
CCHF vOTU inh = blocks the CCHF virus ovarian tumor domain protease; inhibition, % at 11.5 µM; 370,000 compounds, 0.55% hits; CCHFV vOTU protease, Pep-AMC fluorescence; in the data active = inhibition above about 30%; note: 0% = vehicle wells with enzyme and 100% = no enzyme wells
MazF activator = MazEF (E. coli) toxin RNase activation; P0AE70; 350,000 compounds, 0.32% hits; AID 504720; FAM/BHQ RNA-DNA oligo cleavage fluorescence, 5 h; activation, % at 20 µM; in the data active = activation above about 50%
PrPC TRFRET = inhibitors of human cell surface prion protein PrPC; P04156; TR-FRET read-out; inhibition, % at 13.8 µM; 370,000 compounds, 0.43% hits; in the data active = inhibition above about 24%; note: 0% = median of the test wells and 100% = reference compound wells
PrPC confirm = cell surface PrPC inhibition, TR-FRET confirmation; shares compounds with PrPC TRFRET; cell surface PrPC level; inhibition, % at 13.8 µM; 1,500 compounds, 65% hits; in the data active = inhibition above about 25%
LD9 cytotox = LD9 cell cytotoxicity, PrPc inhibitor counter-screen | shares compounds with PrPC TRFRET | LD9 cells cytotoxicity, luminescence viability | inhibition, % at 13.8 µM | 1,500 compounds, 29% hits; in the data active = inhibition above about 9.5%
Starred values were filed as active, the others as inactive; i = inactive; / = no result given.

SMILES	BH1578 lux ind	DUSP3 inh	Y pestis TopoI	CCHF vOTU inh	MazF activator	PrPC TRFRET	PrPC confirm	LD9 cytotox
CC(C)COc1ccc(C(=O)Nc2cc(S(=O)(=O)N3CCOCC3)ccc2N2CCCC2)cc1	0.5	/	15.8	6.9	6.0	-0.9	/	/
CCn1nnnc1SCC(=O)c1cccc(OC)c1	2.2	-7.7	2.4	-0.1	18.9	8.6	/	/
CCc1cc2cccc(C)c2nc1SCC(=O)N1CCN(C(=O)c2ccco2)CC1	-0.5	24.0	23.4	0.7	-7.0	25.0*	59.2*	3.4
COc1ccc(OCCNC(=O)c2ccc3nc(C)c(N(C)C(=O)CCc4ccccc4)n3c2)cc1	-4.5	/	13.8	9.2	/	59.4*	-3.0	0.5
CCC1CCCCN1CCCNC(=O)c1ccc(/C=C2/Sc3ccccc3NC2=O)cc1 (centres undefined)	-0.5	12.3	6.3	3.8	7.9	-25.2	/	/
COCc1cc(=O)[nH]c(Nc2nc3ccc(C)cc3o2)n1	12.5	-12.4	6.5	3.9	3.9	31.6*	12.7	47.7*
CC(C)CNS(=O)(=O)/C=C/c1cc2c(cc1CNC(=O)OC(C)(C)C)OCO2	/	/	/	9.8	/	-1.1	/	/
COc1ccc(C2C(C(=O)c3cccs3)=C(O)C(=O)N2c2nncs2)cc1 (centres undefined)	-2.3	22.6	8.7	-5.9	-866.5	0.6	/	/
CCOC(=O)Nc1nc(-c2ccccc2)c(C(=O)c2ccc(Cl)cc2)s1	-1.0	21.3	30.9	14.6	4.5	25.1*	15.5	9.6*
CC1=NNC(=O)C1CC(=O)N/N=C(/C)c1cccc([N+](=O)[O-])c1 (centres undefined)	-0.6	-4.3	8.0	-2.1	5.5	0.0	/	/
CC(=O)Nc1ccc(C(=O)Nc2ccc(S(=O)(=O)N3CCCCC3)cc2)cc1	-15.6	-17.1	7.7	14.8	2.9	4.4	/	/
C=CCSc1nc(N)c(C#N)c(-c2ccccc2)c1C#N	5.6	22.3	9.1	4.4	-13.3	51.1*	9.8	-4.9
O=C(Nc1ccccc1)c1cc(C2CCCCN2S(=O)(=O)c2ccccc2)on1 (centres undefined)	0.4	/	-3.1	17.9	/	28.7*	15.4	1.0
COc1cccc(C(=O)NCc2ccc3c(c2)cc(C)n3C)c1	i	10.3	7.3	1.2	6.0	45.8*	49.1*	-0.5
COC(=O)C12OCC34C(CC5C(C)=C(O)C(=O)CC5(C)C3C(O)C1O)OC(=O)C(OC(=O)C=C(C)C)C24 (centres undefined)	i	/	-1.3	4.6	-1.0	99.7*	100.8*	34.8*
Cc1cc2cccc(C)c2nc1SCC(=O)NNC(=O)c1ccco1	-0.2	10.6	12.1	0.8	12.1	55.2*	65.0*	-5.1
c1ccc(-c2c[nH]c3ccc(OCc4ccc5ccccc5n4)c(-c4ccccc4)c23)cc1	/	/	/	17.6	/	-8.1	/	/
COc1ccc(C(=O)NCc2ccc3c(c2)cc(C)n3C)cc1OC	-1.4	6.0	13.7	10.2	-0.5	45.4*	8.0	-1.2
COc1cc([N+](=O)[O-])c(OC)cc1Nc1ccccc1C(=O)O	/	/	/	15.3	/	-31.8	/	/
COc1ccc(/C=C\C(=O)NCc2ccc3c(c2)cc(C)n3C)cc1OC	-1.6	-7.3	24.8	4.8	-5.1	81.4*	58.6*	-8.9
Cn1c(Cc2cccs2)nnc1SCC(=O)Nc1ccccc1F	-2.6	/	-2.1	-2.9	3.3	-4.6	/	/
CCOC(=O)/C=C/S(=O)(=O)c1ccc(NC(C)=O)cc1	i	-15.0	12.9	1.9	-2.8	88.7*	-9.5	98.1*
COc1cc2nc(CN3CC=C(c4ccccc4)CC3)[nH]c(=O)c2cc1OC	i	/	3.5	-5.0	7.4	24.5*	47.0*	25.1*
O=C1COc2cc(O)ccc21	i	/	-0.3	5.2	-0.6	28.0*	16.0	-1.0
O=[N+]([O-])c1ccc(Sc2cccc[n+]2[O-])c2nonc12	-0.5	26.9	-13.2	-15.9	103.5*	37.4*	73.0*	98.6*
SMILES	BH1578 lux ind	DUSP3 inh	Y pestis TopoI	CCHF vOTU inh	MazF activator	PrPC TRFRET	PrPC confirm	LD9 cytotox
COc1ccc(CN2C(=O)CSCC2(C)C(=O)NCc2ccccc2)cc1 (centres undefined)	/	/	/	1.9	/	8.0	/	/
COC(=O)[C@H](C(C)C)N1Cc2nnn(Cc3ccccc3)c2-c2ccccc2S1(=O)=O	/	/	/	1.3	/	8.8	/	/
CCOC(=O)c1ccc(NC(=O)C2CCCN(S(=O)(=O)c3ccc(F)cc3)C2)cc1 (centres undefined)	-0.2	18.1	22.8	16.6	-1.8	29.9*	18.2	1.7
Cc1c(C)c2c(C)nn(-c3ccccc3)c2[nH]c1=O	i	37.5	5.0	-2.7	-6.2	0.0	/	/
Cc1ccc(N2CC(O)Cn3c2nc2c3c(=O)[nH]c(=O)n2C)cc1 (centres undefined)	1.4	4.9	1.1	-4.5	11.0	-3.4	/	/
CC(C)(C)[C@@H]1COC(=O)[C@H](Cc2ccc(F)cc2)C/C=C\C[C@@H](CC(=O)NCCO)C(=O)N1	-0.8	/	-10.4	12.1	2.5	3.5	/	/
CCCCC(=O)N(C)c1c(CC)nc2c(OCC3CCCCC3)cccn12	-0.6	/	17.0	20.6	/	31.0*	17.6	-8.8
CCCc1ccc(C(=O)NNc2cc(Cl)ccc2Cl)cc1	i	-2.8	-8.6	-1.9	-4.2	24.9*	27.1*	5.0
N#Cc1ccccc1OCCCN1CCC(Cc2ccccc2)CC1	1.9	12.6	32.9	-0.1	6.0	25.5*	3.7	10.3*
COc1ccc(OC)c(N2C(=NC(=O)C3CCCCC3)SC3CS(=O)(=O)CC32)c1 (centres undefined)	2.9	12.8	4.2	-6.0	4.1	-7.2	/	/
Cc1ccc(Cn2c(SCC(=O)N3CC(=O)Nc4ccccc43)nc3ccccc3c2=O)cc1	-0.4	-26.7	37.2	5.4	6.3	29.4*	44.5*	-2.4
COc1ccc2nc(NC(=O)c3cccs3)sc2c1	-1.1	21.0	-0.9	-2.4	1.8	27.0*	15.2	4.5
CC(=O)c1ccc(NC(=O)COc2ccccc2C(=O)Nc2ccc(C)cn2)cc1	-0.5	2.1	7.5	2.5	-25.8	4.2	/	/
COc1ccccc1CN1CCN(S(=O)(=O)c2ccc(C)cc2)CC1	-0.3	/	5.0	-7.9	4.8	5.4	/	/
Brc1ccc(-c2ccc(CNCc3ccccn3)o2)cc1	-0.4	10.7	7.0	6.4	-5.3	29.7*	49.4*	-2.6
